Inconclusive results are not listed. The source made the active and inactive calls. Unless noted, calls follow the shape of the dose curve; as a rule, active = well fitted curve in the direction sought with a large enough effect in the repeat runs; inconclusive = weak or mixed curves; inactive = no such curve, though single readings can be large; an effect the other way counts as inactive or inconclusive.
Assays:
[1] = qHTS assay to identify small molecule agonists of the RXR signaling pathway - cell viability counter screen (AID 1159529); also: nearly all actives have a fitted effect of over 50% in size; also: potency is read from the fitted curve at half-maximal effect;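 as to activity change, negative = cytotoxicity: HEK 293T cells carrying an RXR-alpha UAS beta-lactamase reporter; series mostly up to about 77 µM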
Procedure, shortened: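 Counter screen: CellTiter-Glo luminescence. Cells: RXR-alpha-UAS-bla HEK 293T. Medium: 2% charcoal-stripped FBS. Treatment: 16 h, 37 C. Reagent incubation: 30 min, RT.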

[2] = qHTS assay to identify small molecule antagonists of the retinoid acid receptor (RAR) signaling pathway - cell viability counter screen (AID 1159551); also: nearly all actives have a fitted effect of over 35% in size
Procedure, shortened: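 Following overnight attachment, C3RL4 reporter cells received DMSO-dissolved compounds and then retinol (1 uM final). Six hours later at 37 C, ATP content was measured by CellTiter-Glo luminescence.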

[3] = qHTS assay to identify small molecule antagonists of the retinoic acid receptor (RAR) signaling pathway (AID 1159552; also: nearly all actives have a fitted effect of over 50% in size)
Procedure, shortened: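 Antagonism of retinol-induced RARE reporter activity was measured in C3RL4 cells. Exposure to compounds and 1 uM final retinol lasted 6 hr at 37 C, with luminescence as endpoint.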

[4] = qHTS assay to identify small molecule agonists of the retinoic acid receptor (RAR) signaling pathway (AID 1159553)
Procedure, shortened: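 Cell line C3RL4, RARE luciferase reporter. Treatment: compounds in DMSO, 6 hr, 37 C, 5% CO2, after overnight plating. Detection: luminescence, 30 min RT after reagent.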

[5] = target: Luciferin 4-monooxygenase (Photinus pyralis) (UniProt P08659); test: qHTS assay to identify small molecule inhibitors of firefly luciferase (AID 1224835); also: nearly all actives have a fitted effect of over 25% in size; also: potency is read from the fitted curve at half-maximal effect
Procedure, shortened: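 Inhibition of purified Photinus luciferase is measured by luminescence. Substrate levels (D-luciferin, ATP) sit at their KM values. Each compound is tested in a concentration series.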

[6] = qHTS assay to identify small molecule agonists of the constitutive androstane receptor (CAR) signaling pathway - cell viability counter screen (AID 1224836); also: series mostly up to about 92 µM; nearly all actives have a fitted effect of over 45% in size
Procedure, shortened: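 Double-stable HepG2 hepatoma cells (hCAR plus CYP2B6-2.2kb) are treated for 23 h at 37 C with test compounds in 15-point concentration series. PK11195 at 0.75 uM final is co-added. Cell viability is quantified by CellTiter-Fluor.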

[7] = qHTS assay to identify small molecule antagonists of the constitutive androstane receptor (CAR) signaling pathway - cell viability counter screen (AID 1224837); also: series mostly up to about 92 µM; nearly all actives have a fitted effect of over 45% in size
Procedure, shortened: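 Fluorescence from CellTiter-Fluor served as the viability signal. Human hepatoma HepG2 cells stably bearing hCAR and CYP2B6-2.2kb received compound plus CITCO (50 nM final) for 23 hr.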

[8] = target: Nuclear receptor subfamily 1 group I member 3 (Homo sapiens) (UniProt Q14994); test: qHTS assay to identify small molecule antagonists of the constitutive androstane receptor (CAR) signaling pathway (AID 1224838);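 also: HepG2 cells stably expressing hCAR with CYP2B6 luciferase reporter stimulated by CITCO; nearly all actives have a fitted effect of over 40% in size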; also: potency is read from the fitted curve at half-maximal effect
Procedure, shortened: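 Quantitative HTS in double-stable HepG2-CYP2B6-hCAR cells. After 4 h plating, cells get compound (15 concentrations) and CITCO at 50 nM final, incubate 24 h at 37 C, then ONE-Glo luminescence is read.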

[9] = qHTS assay to identify small molecule antagonists of the estrogen related receptor signaling pathway with the pleiotropic PPARgamma coactivator (PGC) from Tox21 10K library - cell viability counter screen (AID 1224840; active = well fitted cell-killing curve with a large enough effect in the repeat runs, not every such curve was filed as active; also: nearly all actives have a fitted effect of over 40% in size)
Procedure, shortened: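 Compounds in DMSO, alongside positive and negative controls, were pinned onto PGC/ERR cells (2,000 per well). Exposure lasted 17.5 hours at 37 C, followed by a 30-minute CellTiter-Fluor incubation and fluorescence reading.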

[10] = qHTS assay to identify small molecule antagonists of the estrogen related receptor signaling pathway with the pleiotropic PPARgamma coactivator (PGC) from Tox21 10K library (AID 1224841; call rule not given here; also: series mostly up to about 92 µM; actives are mostly falling curves and most rising ones were filed inactive; nearly all actives have a fitted effect of over 50% in size)
Procedure, shortened: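 Compound exposure ran 18 hours at 37 C in PGC/ERR cells (2,000/well) that had first rested 6 hours in a 37 C/5% CO2 incubator. Luciferase activity was then detected with One-Glo after a 30-minute room-temperature step.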

[11] = qHTS assay to identify small molecule agonists of the estrogen related receptor signaling pathway with the pleiotropic PPARgamma coactivator (PGC) from Tox21 10K library (AID 1224842); also: nearly all actives have a fitted effect of over 15% in size
Procedure, shortened: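 Luminescence from One-Glo (30 min, room temperature) measured after PGC/ERR cells had 18 h at 37 C with pinned compound (23 nL in DMSO). Cells had been seeded at 2,000 per well and pre-incubated 6 h.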

[12] = qHTS assay to identify small molecule antagonists of the estrogen related receptor (ERR) signaling pathway from Tox21 library - cell viability counter screen (AID 1224834); also: nearly all actives have a fitted effect of over 30% in size
Procedure, shortened: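 Viability readout (CellTiter-Fluor fluorescence, 30 min at 37 C) multiplexed with the ERR assay; cells treated 17.5 h at 37 C with compounds delivered in DMSO.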

[13] = target: Nuclear receptor subfamily 1 group I member 3 (Homo sapiens) (UniProt Q14994); test: qHTS assay to identify small molecule agonists of the constitutive androstane receptor (CAR) signaling pathway (AID 1224839);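 also: HepG2 cells stably carrying human CAR and a CYP2B6 luciferase reporter; series mostly up to about 92 µM; nearly all actives have a fitted effect of over 15% in size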
Procedure, shortened: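 Readout: firefly luciferase luminescence via ONE-Glo. System: HepG2 double-stable for hCAR and CYP2B6-2.2kb. Conditions: 15-point compound titration, PK11195 at 0.75 uM final, 24 h incubation.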
% is scaled to controls: 0 for no effect and ±100 for the full control effect.

Nuclear receptor subfamily 1 group I member 3 (Homo sapiens), sequence (Q14994 whole entry, looked up): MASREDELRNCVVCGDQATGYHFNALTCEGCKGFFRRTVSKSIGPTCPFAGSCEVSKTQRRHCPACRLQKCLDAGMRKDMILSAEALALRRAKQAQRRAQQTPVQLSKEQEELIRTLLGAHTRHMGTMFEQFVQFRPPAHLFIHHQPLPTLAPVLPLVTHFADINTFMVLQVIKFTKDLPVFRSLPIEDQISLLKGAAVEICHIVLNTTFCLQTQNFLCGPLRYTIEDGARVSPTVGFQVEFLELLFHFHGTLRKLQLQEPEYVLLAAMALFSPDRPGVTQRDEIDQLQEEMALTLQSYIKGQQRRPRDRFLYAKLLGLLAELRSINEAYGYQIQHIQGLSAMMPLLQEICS
Luciferin 4-monooxygenase (Photinus pyralis), sequence (P08659 whole entry, looked up): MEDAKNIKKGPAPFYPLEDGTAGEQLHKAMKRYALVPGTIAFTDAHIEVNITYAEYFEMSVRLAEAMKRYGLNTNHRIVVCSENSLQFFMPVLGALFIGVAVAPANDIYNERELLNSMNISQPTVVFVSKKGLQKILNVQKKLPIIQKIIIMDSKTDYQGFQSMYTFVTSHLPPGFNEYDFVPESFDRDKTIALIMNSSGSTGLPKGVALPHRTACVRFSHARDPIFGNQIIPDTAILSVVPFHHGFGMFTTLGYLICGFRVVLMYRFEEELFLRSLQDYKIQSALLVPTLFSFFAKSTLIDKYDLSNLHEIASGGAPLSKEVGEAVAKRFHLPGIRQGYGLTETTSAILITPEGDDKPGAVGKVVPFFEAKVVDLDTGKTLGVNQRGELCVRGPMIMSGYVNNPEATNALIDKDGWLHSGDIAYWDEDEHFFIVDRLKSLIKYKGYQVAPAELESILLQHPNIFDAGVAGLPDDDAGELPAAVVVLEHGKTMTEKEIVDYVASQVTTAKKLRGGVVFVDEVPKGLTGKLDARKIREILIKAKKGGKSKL

CCCCCCCCN(C)CCCCCCCC
inactive: Potency [1] | outcome [2] | Potency [3] | Potency [4] | Potency [5] | outcome [6] | outcome [7] | Potency [8] | outcome [9] | Potency [10] | Potency [11]

C=C(C)C1CC=C(C)C(O)C1 (stereo not drawn)
inactive: Potency [1] | outcome [2] | Potency [3] | Potency [4] | Potency [12] | outcome [6] | outcome [7] | Potency [8] | Potency [13] | outcome [9] | Potency [10] | Potency [11]

CC(C)(O)c1ccccc1
inactive: Potency [1] | outcome [2] | Potency [3] | Potency [4] | Potency [12] | Potency [5] | outcome [6] | outcome [7] | Potency [13] | outcome [9] | Potency [10] | Potency [11]

COCCOC(=O)CC#N
inactive: Potency [1] | outcome [2] | Potency [3] | Potency [4] | Potency [12] | Potency [5] | outcome [6] | outcome [7] | Potency [13] | outcome [9]

CC(C)(C)C(=O)/C=C/c1ccc(Cl)cc1
active: Potency [5] 25.2 µM
inactive: Potency [1] | outcome [2] | Potency [3] | Potency [4] | Potency [12] | outcome [6] | outcome [7] | Potency [8] | Potency [13] | outcome [9] | Potency [10] | Potency [11]

C1=C\CC/C=C\CC/C=C\CC/1
inactive: Potency [1] | outcome [2] | Potency [3] | Potency [4] | Potency [12] | outcome [6] | outcome [7] | Potency [8] | Potency [13] | outcome [9] | Potency [10] | Potency [11]

CCCC(C)CO (stereo not drawn)
inactive: Potency [1] | outcome [2] | Potency [3] | Potency [4] | Potency [12] | Potency [5] | outcome [6] | outcome [7] | Potency [13] | outcome [9]

O=C(O)C(O)[C@H](O)[C@@H](O)[C@H](O)[C@H](O)CO (stereo partly drawn)
active: Potency [1] 49.5 µM
inactive: outcome [2] | Potency [3] | Potency [4] | Potency [12] | Potency [5] | outcome [6] | outcome [7] | Potency [8] | Potency [13] | outcome [9] | Potency [11]

CCOC(=O)Nc1ccc2c(c1)N(C(=O)CCN1CCOCC1)c1ccccc1S2
inactive: Potency [1] | outcome [2] | Potency [3] | Potency [4] | Potency [12] | Potency [5] | outcome [6] | outcome [9]
active: Potency [8] 1.19 µM

CN(C)N=Nc1ccccc1
inactive: Potency [1] | outcome [2] | Potency [5] | outcome [6] | outcome [7] | outcome [9] | Potency [10] | Potency [11]

Nc1nc(F)nc2c1ncn2[C@@H]1O[C@H](CO)[C@@H](O)[C@@H]1O
inactive: Potency [1] | outcome [2] | Potency [12] | Potency [5] | outcome [6] | Potency [13] | outcome [9]

CC(C)N1C(=O)c2ccccc2C1=O
inactive: Potency [1] | outcome [2] | Potency [12] | Potency [5] | outcome [6] | outcome [7] | Potency [8] | outcome [9]

COc1cccc(OC)c1
inactive: Potency [1] | outcome [2] | outcome [6] | outcome [7] | Potency [8] | Potency [13] | outcome [9]

OCc1ccccn1
inactive: outcome [2] | Potency [12] | Potency [5] | outcome [6] | outcome [9] | Potency [10] | Potency [11]

CC(C)=CCC/C(C)=C/C(=O)O
inactive: Potency [1] | outcome [2] | Potency [12] | Potency [5] | outcome [6] | outcome [7] | outcome [9]

O=C1C(CCS(=O)c2ccccc2)C(=O)N(c2ccccc2)N1c1ccccc1 (stereo not drawn)
inactive: Potency [1] | outcome [2] | Potency [12] | outcome [6] | outcome [7] | Potency [8] | Potency [13] | outcome [9]

Cc1cc(C)c(NC(=O)CN(CC(=O)O)CC(=O)O)c(C)c1Br
inactive: Potency [1] | outcome [2] | Potency [5] | outcome [6] | outcome [7] | Potency [13] | outcome [9]

CCn1cc(C(=O)O)c(=O)c2cc(F)c(N3CCN(C)CC3)cc21
inactive: activity change, negative = cytotoxicity [1] 6.61% [at 15.8 µM] | activity change, negative = cytotoxicity [2] 1.65% [at 19 µM] | viability change, negative = cytotoxic [6] 2.39% [at 19 µM] | activity change, negative = cytotoxicity [7] 2.92% [at 19 µM] | viability change, negative = cytotoxic [9] 8.09% [at 19 µM]

C(=C(c1ccccc1)c1ccccc1)c1ccccc1
inactive: outcome [2] | Potency [3] | Potency [4] | Potency [5] | outcome [6] | Potency [8] | outcome [9]

CCCCCCC(CCCCCCCCCCC(=O)OCC(COC(C)=O)OC(C)=O)OC(C)=O (stereo not drawn)
inactive: Potency [1] | outcome [2] | Potency [12] | Potency [5] | outcome [6] | outcome [7] | outcome [9]

COC[C@H](c1ccc(C(F)(F)F)cc1)N1CCN(C2(C)CCN(C(=O)c3c(C)ncnc3C)CC2)C[C@H]1C
inactive: outcome [2] | Potency [12] | Potency [5] | outcome [6] | Potency [8] | outcome [9] | Potency [10] | Potency [11]

CCC(=O)c1cccc(Cl)c1
inactive: outcome [2] | Potency [3] | Potency [4] | outcome [6] | outcome [7] | outcome [9]

C=CCOCC(O)CS(=O)(=O)O (stereo not drawn)
inactive: Potency [1] | outcome [2] | Potency [12] | Potency [5] | outcome [6] | outcome [7] | Potency [8] | outcome [9]

CC/C=C\C#N
inactive: Potency [1] | outcome [2] | Potency [12] | Potency [5] | outcome [6] | Potency [8] | Potency [13] | outcome [9]

Cc1ccccc1Br
inactive: outcome [2] | Potency [3] | Potency [4] | Potency [5] | outcome [6] | outcome [7] | Potency [8] | outcome [9] | Potency [10] | Potency [11]

CNc1ncnc2nc[nH]c12
inactive: Potency [1] | Potency [3] | Potency [12] | Potency [5] | outcome [6] | outcome [7] | outcome [9] | Potency [10] | Potency [11]
